This is a sample that favours compounds with a hit; in the whole collection about 2.7% have one here.
TRPM1 prom inh: inhibitors of MITF-dependent TRPM1 promoter reporter, primary screen, cell-based, SK-MEL-5, single point, luciferase; SK-MEL-5 TRPM1 promoter luciferase, 24 h; inhibition, % at 12.5 µM; hit rate 0.83% among 330,000;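 active = mean inhibition across replicates of 60% or more, whatever share of single replicates reaches that level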
CF NFkB block: inhibitors of PAF-induced NF-kB signaling, primary screen, cell-based, GFP fluorescence, uHTS; KKLEB NF-kB-GFP reporter, GFP fluorescence overnight; inhibition, % at 5 µM; hit rate 0.86% among 360,000; AID 588850, 2011;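 active = at least 50% inhibition at 5 µM, scaled per plate between neutral and stimulator controls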;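 also: PAF is a Pseudomonas aeruginosa culture filtrate used as stimulus; plate controls were PAF-stimulated DMSO wells for no effect and unstimulated DMSO wells for full effect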
Peg3 promoter: Peg3 promoter-driven luciferase inhibitors, primary screen, cell-based, HeLa, luciferase luminescence | hit rate 1.7% among 360,000 | HeLa PEG-Prom luciferase reporter, overnight | AID 588405, 2011 | inhibition, % at 20 µM;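 active = inhibition of at least 50% at 20 µM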
HIF-2a inh: HIF-2a reporter inhibitors, primary screen, luminescence, 786-0 RCC cells; 786-0 RCC cells HIF-2a reporter, luciferase luminescence, overnight; inhibition, % at 18.8 µM; hit rate 0.72% among 360,000;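 active = inhibition of the luminescence signal of 40% or more relative to plate controls, in a single-dose primary screen at 18.75 µM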
Shn3 inh set2: reduction of Shn3 3'UTR firefly luciferase signal, primary screen, Schnurri-3 inhibitor project, cell-based, Clone20 osteoblasts, set 2; hit rate 0.52% among 360,000; AID 588674, 2011; Clone20 osteoblast Shn3 3'UTR firefly luciferase, 24 h; inhibition, % at 12.5 µM;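 active = mean inhibition of at least 75% with every replicate also reaching 75%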;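 also: 0% = median of neutral control wells and 100% = pilot-screen positive control compound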
KKLEB cytotox: cytotoxicity in KKLEB CF airway cells, primary screen, cytotoxicity control for CF NF-kB inhibitor project, cell-based, uHTS, fluorescence assay plates | KKLEB CF airway cells viability, ATPlite luminescence, overnight; stronger effect = lower value; cells stimulated with P. aeruginosa culture filtrate | activity change (cytotoxicity), % at 5 µM | hit rate 0.36% among 360,000 | AID 602141, 2011;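 active = corrected activity change at or below -50% at 5 µM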
Starred values were filed as active, the others as inactive.

`Cc1cccc(NC(=O)CSc2nc3c([nH]c4ccccc43)c(=O)n2C)c1` gave CF NFkB block -17.2, Peg3 promoter 31.8, HIF-2a inh 23.3, Shn3 inh set2 25.1 and KKLEB cytotox -15.0.
O=C1C2CCCN2C(=S)N1c1cc(Cl)ccc1Cl (configuration not stated) was read as TRPM1 prom inh -2.7, CF NFkB block 6.1, Peg3 promoter -2.5, HIF-2a inh 17.7, Shn3 inh set2 -3.8 and KKLEB cytotox -5.7.
Screening CCC1Nc2ncnc(N3CCc4ccccc4C3)c2N(Cc2ccc(Cl)cc2)C1=O (configuration not stated) returned TRPM1 prom inh 11.8, CF NFkB block 39.9, Peg3 promoter 47.9, HIF-2a inh 24.3, Shn3 inh set2 -17.2 and KKLEB cytotox -10.1.
Screening CNS(=O)(=O)c1cccc(C(=O)OCc2cc(C(C)=O)ccc2OC)c1 returned TRPM1 prom inh 5.2, CF NFkB block 3.4, Peg3 promoter 8.5, HIF-2a inh 1.4, Shn3 inh set2 81.8* and KKLEB cytotox -12.8.
COCCN(C(=O)COC(=O)C(c1ccccc1)c1ccccc1)c1c(N)n(Cc2ccccc2)c(=O)[nH]c1=O was read as TRPM1 prom inh 3.1, CF NFkB block 19.4, Peg3 promoter 4.6, HIF-2a inh 5.9, Shn3 inh set2 6.6 and KKLEB cytotox -3.2.
CCOC(=O)C1=C(CSc2nc3ccccc3s2)NC(=O)NC1c1ccc(OC)cc1 (configuration not stated) was read as TRPM1 prom inh 5.4, CF NFkB block 18.4, Peg3 promoter 63.5*, HIF-2a inh -16.0, Shn3 inh set2 66.6 and KKLEB cytotox -32.8.
For COc1ccc(Cl)cc1C(=O)NNC(=O)C1CCCO1 (configuration not stated) the results were TRPM1 prom inh 7.7, CF NFkB block 1.2, Peg3 promoter 0.8, HIF-2a inh 3.4, Shn3 inh set2 4.6 and KKLEB cytotox -18.6.
CS(=O)(=O)c1[nH]nc(-c2ccccc2)c1C#N was read as TRPM1 prom inh -23.5, CF NFkB block -23.0, Peg3 promoter 5.0, HIF-2a inh 10.8, Shn3 inh set2 -19.9 and KKLEB cytotox 4.6.
COCCNc1nc(Oc2cccc(F)c2)c2sccc2n1 was read as CF NFkB block 33.3, Peg3 promoter 7.5, HIF-2a inh 7.8, Shn3 inh set2 2.7 and KKLEB cytotox -13.7.
COc1ccc(S(=O)(=O)Nc2ccccc2C(=O)Nc2nc(-c3ccc(F)cc3)cs2)cc1OC was read as TRPM1 prom inh 0.5, CF NFkB block 51.7*, Peg3 promoter 32.3, HIF-2a inh -16.0, Shn3 inh set2 -0.6 and KKLEB cytotox -41.1.
`CCCCCCCCCn1ccc(=N)cc1` gave TRPM1 prom inh 64.8*, CF NFkB block 47.5, Peg3 promoter 31.9, HIF-2a inh 24.5, Shn3 inh set2 59.1 and KKLEB cytotox -47.6.
CCn1c2ccccc2c2cc(C3C(C#N)=C(N)Oc4n[nH]c(COC)c43)ccc21 (configuration not stated) was read as TRPM1 prom inh 10.1, CF NFkB block -7.0, Peg3 promoter 88.9*, HIF-2a inh 19.4, Shn3 inh set2 0.7 and KKLEB cytotox -33.2.
CC(=O)C(C(C)=O)c1c(Cl)c(O)c(O)c2c(C(=O)c3ccccc3)coc12 was read as TRPM1 prom inh 38.2, CF NFkB block 34.1, Peg3 promoter 35.1, HIF-2a inh 16.2, Shn3 inh set2 88.5* and KKLEB cytotox -26.2.
Oc1ccccc1O was read as TRPM1 prom inh 7.1, CF NFkB block 10.1, Peg3 promoter 9.4, HIF-2a inh -3.8, Shn3 inh set2 30.0 and KKLEB cytotox -18.6.
`CC(O)(c1ccncc1)c1nc(-c2cccc(C(F)(F)F)c2)cs1` (configuration not stated) gave CF NFkB block -11.7, Peg3 promoter 18.3, HIF-2a inh 9.6, Shn3 inh set2 85.2* and KKLEB cytotox 3.7.
For NC(=O)CC(NC(=O)Cc1ccc(Br)cc1)c1ccc(NC2CCCC2)c([N+](=O)[O-])c1 (configuration not stated) the results were TRPM1 prom inh -37.5, CF NFkB block 1.0, Peg3 promoter 61.0*, HIF-2a inh -22.7, Shn3 inh set2 16.0 and KKLEB cytotox -30.7.
`O=C(NCc1ccc(F)cc1)C(c1ccccc1)c1ccccc1` gave TRPM1 prom inh 2.6, CF NFkB block -12.5, Peg3 promoter 11.5, HIF-2a inh 21.2, Shn3 inh set2 15.1 and KKLEB cytotox 3.9.
Screening CC(=O)N1CCN(c2ccc(NC(=O)c3ccco3)cc2Cl)CC1 returned TRPM1 prom inh -24.7, CF NFkB block -17.2, Peg3 promoter -81.7, HIF-2a inh -120.4, Shn3 inh set2 -32.6 and KKLEB cytotox 7.9.
Screening CCOC(=O)c1c(NC(=O)C(NCCN(C)C)c2ccccc2)sc2c1CCCC2 (configuration not stated) returned TRPM1 prom inh 75.6*, CF NFkB block 38.4, Peg3 promoter 106.1*, HIF-2a inh 5.1, Shn3 inh set2 -7.7 and KKLEB cytotox -13.0.
`O=C(NC(c1ccc(-c2ccccc2)cc1)c1cnccn1)C1CCN(Cc2ccc(Oc3ccccc3)cc2)CC1` (configuration not stated) gave CF NFkB block 9.2, Peg3 promoter 55.8*, HIF-2a inh -20.7, Shn3 inh set2 20.4 and KKLEB cytotox -11.0.
`COc1ccccc1-c1sc2ccccc2c1-c1ccc(OCCN2CCCCC2)cc1` gave TRPM1 prom inh 1.5, CF NFkB block 20.8, Peg3 promoter 91.3*, HIF-2a inh 7.1, Shn3 inh set2 55.5 and KKLEB cytotox -5.1.
COc1ccc(-c2cc(C(F)(F)F)nc(S(=O)(=O)CCCC(=O)Nc3cccc(O)c3)n2)cc1OC was read as CF NFkB block 85.8*, Peg3 promoter 96.0*, HIF-2a inh -8.6, Shn3 inh set2 -3.2 and KKLEB cytotox -79.7*.
For CCOC(=O)c1cnc2ccc(C)cc2c1Nc1ccc(N2CCOCC2)cc1 the results were TRPM1 prom inh 15.6, CF NFkB block -1.6, Peg3 promoter 78.6*, HIF-2a inh 7.6, Shn3 inh set2 17.0 and KKLEB cytotox -6.4.

Compound activity from PubChem BioAssay.
